# Measurements taken from PubChem BioAssay (Tox21).
# Unmarked numbers belong to inactive results. Results filed as inconclusive are left out. Where a call stands in place of a potency, no number is given. Calls of active or inactive are those of the source. Unless noted, calls come from the whole dose curve; as a rule, active = well fitted curve in the direction sought with a large enough effect in the repeat runs; inconclusive = weak or mixed curves; inactive = no such curve, though single readings can be large; an effect the other way counts as inactive or inconclusive.
# Key:
# [1] = qHTS assay to test for compound auto fluorescence at 535 nm (green) in HEK293 cells (AID 720680)
# [2] = qHTS assay to test for compound auto fluorescence at 460 nm (blue) in HEK293 cell free culture (AID 720681)
# Outline: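 Blue fluorescence (Ex 405/Em 460 nm, triamterene-equivalent) was read immediately after pin transfer of compound or DMSO into medium (DMEM, 10% FBS) without cells.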
# [3] = qHTS assay to test for compound auto fluorescence at 535 nm (green) in HEK293 cell free culture (AID 720682)
# Outline: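 Using fluorescein as calibrant, autofluorescence was quantified at 485/535 nm in cell-free DMEM containing 10% FBS after pintool addition of compound or vehicle.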
# [4] = qHTS assay to test for compound auto fluorescence at 590 nm (red) in HEK293 cell free culture (AID 720683)
# Outline: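 Red-channel autofluorescence of compounds in culture medium (DMEM, 10% FBS), no cells, measured at 540/590 nm. Rose Bengal sodium is the reference fluorophore for equivalence.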
# [5] = qHTS assay to test for compound auto fluorescence at 590 nm (red) in HepG2 cell free culture (AID 720684)
# Outline: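 No cells present: MEM + 10% FBS only. Compound pinned in, red label read (540/590 nm). Activity = fluorescence equivalent to Rose Bengal sodium.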
# [6] = qHTS assay to test for compound auto fluorescence at 460 nm (blue) in HepG2 cell free culture (AID 720685)
# Outline: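 Cell-free plates of MEM plus 10% FBS received 23 nL compound or DMSO vehicle; blue-channel (405/460 nm) intensity scored against triamterene as reference fluorophore.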
# [7] = qHTS assay for identifying genotoxic compounds that show differential cytotoxicity against isogenic chicken DT40 cell lines with known DNA damage response pathways - wild type cell line (AID 743012); note: nearly all actives have a fitted effect of over 60% in size; note: potency is the fitted concentration of half-maximal effect
# Outline: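 Viability of DNA repair-proficient chicken DT40 cells was assessed by CellTiter-Glo luminescence following 40 h compound exposure at 37 C/5% CO2.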
# [8] = qHTS assay for identifying genotoxic compounds that show differential cytotoxicity against isogenic chicken DT40 cell lines with known DNA damage response pathways - Rev3 mutant cell line (AID 743014); note: nearly all actives have a fitted effect of over 55% in size; note: potency is the fitted concentration of half-maximal effect
# [9] = qHTS assay for identifying genotoxic compounds that show differential cytotoxicity against isogenic chicken DT40 cell lines with known DNA damage response pathways - Rad54/Ku70 mutant cell line (AID 743015); note: nearly all actives have a fitted effect of over 60% in size; note: potency is the fitted concentration of half-maximal effect
# [10] = qHTS assay to identify small molecule antagonists of the androgen receptor (AR) signaling pathway - cell viability counter screen (AID 743033; note: nearly all actives have a fitted effect of over 45% in size; note: potency is the fitted concentration of half-maximal effect)
# [11] = qHTS assay to identify small molecule antagonists of the androgen receptor (AR) signaling pathway using the MDA cell line - cell viability counter screen (AID 743041; note: nearly all actives have a fitted effect of over 45% in size; note: potency is the fitted concentration of half-maximal effect)
# Outline: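 Using the breast carcinoma line MDA-kb2 AR-luc, test chemicals were co-incubated with R1881 for 16 h; CellTiter-Fluor reagent, added at 15.5 h, provided a fluorescence measure of live cells.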
# [12] = qHTS assay to test for compound auto fluorescence at 460 nm (blue) in HepG2 cells (AID 720687)
# Outline: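 Blue-channel autofluorescence (Ex/Em 405/460 nm, triamterene-equivalent) was measured after 1 hr compound exposure at 37 C, 5% CO2. Cells were HepG2, plated overnight at 37 C in MEM plus 10% FBS.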
# [13] = target: Glucocorticoid receptor (Homo sapiens) (UniProt P04150); assay: qHTS assay to identify small molecule agonists of the glucocorticoid receptor (GR) signaling pathway (AID 720691; active = well fitted activation curve with a large enough effect in the signal ratio in the repeat runs, not every such curve was filed as active; the % refers to the signal ratio; note: potency is the fitted concentration of half-maximal effect); conditions: GR-bla HeLa, beta-lactamase reporter ratio, 18 h; activation: at 62.4 µM (top of the series)
# Outline: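 Compounds in DMSO, alongside positive controls, were added to GR-bla HeLa reporter cells and incubated 18 h at 37 C; GRE-driven beta-lactamase was detected by fluorescence after 2 h with FRET substrate at room temperature.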
# [14] = target: Glucocorticoid receptor (Homo sapiens) (UniProt P04150); assay: qHTS assay to identify small molecule antagonists of the glucocorticoid receptor (GR) signaling pathway (AID 720692; active = well fitted inhibition curve with a large enough effect in the signal ratio in the repeat runs, not every such curve was filed as active; the % refers to the signal ratio)
# Outline: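 In a 1536-well cell format, compounds were added 4 h after seeding GR-bla HeLa cells, together with dexamethasone at 5 nM final; reporter activity was measured by FRET-substrate fluorescence following 18 h at 37 C.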
# [15] = qHTS assay to identify small molecule antagonists of the glucocorticoid receptor (GR) signaling pathway - cell viability counter screen (AID 720693); note: nearly all actives have a fitted effect of over 55% in size; note: potency is the fitted concentration of half-maximal effect
# [16] = qHTS assay to test for compound auto fluorescence at 535 nm (green) in HepG2 cell free culture (AID 720686)
# Sequence of Glucocorticoid receptor (Homo sapiens) (P04150 whole entry, looked up): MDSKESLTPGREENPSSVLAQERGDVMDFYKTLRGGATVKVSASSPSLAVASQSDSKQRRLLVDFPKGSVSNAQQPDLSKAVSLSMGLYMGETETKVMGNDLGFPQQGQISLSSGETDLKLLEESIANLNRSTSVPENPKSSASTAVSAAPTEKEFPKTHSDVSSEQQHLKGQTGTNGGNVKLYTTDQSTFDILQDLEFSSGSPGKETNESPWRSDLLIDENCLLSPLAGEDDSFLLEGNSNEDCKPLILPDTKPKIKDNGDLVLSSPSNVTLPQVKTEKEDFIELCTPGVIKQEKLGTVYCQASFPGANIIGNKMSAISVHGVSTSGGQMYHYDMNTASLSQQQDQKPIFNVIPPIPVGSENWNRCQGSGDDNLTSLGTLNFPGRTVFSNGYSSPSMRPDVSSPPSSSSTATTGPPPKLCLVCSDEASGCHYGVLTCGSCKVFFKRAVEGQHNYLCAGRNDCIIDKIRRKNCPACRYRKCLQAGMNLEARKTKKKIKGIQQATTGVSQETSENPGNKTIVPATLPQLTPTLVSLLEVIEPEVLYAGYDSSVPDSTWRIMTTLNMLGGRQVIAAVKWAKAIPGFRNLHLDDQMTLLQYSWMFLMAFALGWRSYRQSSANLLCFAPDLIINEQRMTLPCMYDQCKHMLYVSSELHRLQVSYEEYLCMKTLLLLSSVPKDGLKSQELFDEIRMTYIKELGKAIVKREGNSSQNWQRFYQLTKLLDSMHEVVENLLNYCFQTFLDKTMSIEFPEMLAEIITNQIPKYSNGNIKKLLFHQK
smiles,measurement,setting,value
O=S(=O)(NS(=O)(=O)C(F)(F)F)C(F)(F)F,outcome,[1],inactive
same,Potency,[2],inactive
same,outcome,[3],inactive
same,outcome,[4],inactive
same,outcome,[5],inactive
same,Potency,[6],inactive
same,Potency,[7],inactive
same,Potency,[8],inactive
same,Potency,[9],inactive
same,Potency,[10],inactive
same,Potency,[11],inactive
c1ccc2nc(N3CCNCC3)ccc2c1,outcome,[1],inactive
same,Potency,[2],inactive
same,outcome,[3],inactive
same,outcome,[4],inactive
same,outcome,[5],inactive
same,Potency,[6],inactive
same,Potency,[12],inactive
same,Potency,[13],inactive
same,Potency,[14],inactive
same,Potency,[15],inactive
same,Potency,[7],29.8 µM (active)
same,Potency,[10],inactive
CSC(C)(C)/C=N/O,outcome,[1],inactive
same,Potency,[2],inactive
same,outcome,[3],inactive
same,outcome,[4],inactive
same,outcome,[5],inactive
same,Potency,[6],inactive
same,Potency,[13],inactive
same,Potency,[14],inactive
same,Potency,[15],inactive
same,Potency,[7],inactive
same,Potency,[8],inactive
same,Potency,[9],inactive
same,Potency,[10],inactive
Oc1ccc2[nH]cc(CCCCN3CC=C(c4ccccc4)CC3)c2c1,outcome,[1],inactive
same,Potency,[2],inactive
same,outcome,[3],inactive
same,outcome,[4],inactive
same,outcome,[5],inactive
same,Potency,[6],inactive
same,Potency,[12],inactive
same,Potency,[13],inactive
same,Potency,[15],inactive
same,Potency,[7],5.96 µM (active)
same,Potency,[8],5.96 µM (active)
same,Potency,[9],7.5 µM (active)
same,Potency,[10],inactive
CCC(C)Br (configuration not stated),outcome,[1],inactive
same,Potency,[2],inactive
same,outcome,[3],inactive
same,outcome,[4],inactive
same,outcome,[5],inactive
same,Potency,[6],inactive
same,Potency,[12],inactive
same,Potency,[15],inactive
same,Potency,[7],inactive
same,Potency,[8],inactive
same,Potency,[9],inactive
same,Potency,[10],inactive
same,Potency,[11],inactive
CC(=O)[O-].CC(=O)[O-].CC(=O)[O-].[Sb+3],"fluorescence, % of fluorescein",[1],0.0079% [at 3.72 µM]
same,"fluorescence, % of fluorescent control",[2],-0.0273% [at 3.72 µM]
same,activity change,[3],-0.0203% [at 3.72 µM]
same,"fluorescence, % of fluorescent control",[4],-0.102% [at 3.72 µM]
same,"fluorescence, % of Rose Bengal",[5],0.0344% [at 3.72 µM]
same,"fluorescence, % of fluorescent control",[6],-0.11% [at 3.72 µM]
same,"fluorescence, % of fluorescent control",[12],0.0192% [at 3.72 µM]
same,"viability change, negative = cytotoxic",[15],-0.477% [at 7.04 µM]
same,"activity change, negative = cytotoxicity",[7],-1.26% [at 8.52 µM]
same,"activity change, negative = cytotoxicity",[9],-0.679% [at 8.55 µM]
same,"activity change, negative = cytotoxicity",[10],-2.21% [at 7.04 µM]
same,"viability change, negative = cytotoxic",[11],-11.1% [at 8.47 µM]
C[N+]1(C)[C@@H]2CC[C@H]1CC(OC(=O)C(CO)c1ccccc1)C2 (some centres not stated),outcome,[1],inactive
same,Potency,[2],inactive
same,outcome,[3],inactive
same,outcome,[4],inactive
same,outcome,[5],inactive
same,Potency,[6],inactive
same,Potency,[13],inactive
same,Potency,[14],inactive
same,Potency,[15],inactive
same,Potency,[7],inactive
same,Potency,[8],inactive
same,Potency,[9],inactive
same,Potency,[10],inactive
same,Potency,[11],inactive
c1csc(-c2ccc(-c3cccs3)s2)c1,outcome,[1],inactive
same,Potency,[2],inactive
same,outcome,[3],inactive
same,outcome,[4],inactive
same,outcome,[5],inactive
same,Potency,[16],inactive
same,Potency,[13],49 µM (active)
same,Potency,[15],inactive
same,Potency,[7],68.6 µM (active)
same,Potency,[10],inactive
same,Potency,[11],inactive
[F][Sn]([c]1ccccc1)([c]1ccccc1)[c]1ccccc1,outcome,[1],inactive
same,Potency,[2],inactive
same,outcome,[3],inactive
same,outcome,[4],inactive
same,outcome,[5],inactive
same,Potency,[6],inactive
same,Potency,[12],inactive
same,Potency,[15],977 nM (active)
same,Potency,[7],0.243 µM (active)
same,Potency,[8],0.433 µM (active)
same,Potency,[9],0.306 µM (active)
same,Potency,[10],1.23 µM (active)
same,Potency,[11],3.86 µM (active)
